# Compounds with a hit are over-represented: about 21% of the library has one in this group of screens.
# Cycloheximide cs: counter-screen for Shiga toxin inhibitors: cycloheximide protein synthesis inhibition; actives 12% (n = 300,000); cell reporter, cycloheximide protein synthesis inhibition counterscreen; max response, %; in the data active = max response mostly above about 13%, no sharp cut-off; inactive = mostly below about 14%; note: read at 38.3 µM for the half of the compounds with a filed dose; 0% is about no effect
# Giardia FBPA inh: blocks Giardia fructose-bisphosphate aldolase activity. purified Giardia FBPA. actives 0.71% (n = 290,000). Potency, µM (titrated, usually from 59.6 µM), for inactives: top-dose activity, negative = inhibition, actives largely listed as inhibitors. A8B2U2; note: potency is the fitted concentration of half-maximal effect; % is set by controls: 0 for no effect and ±100 for the full control effect; nearly all actives have a fitted effect of over 55% in size
# Target sequence (A8B2U2 whole entry, looked up): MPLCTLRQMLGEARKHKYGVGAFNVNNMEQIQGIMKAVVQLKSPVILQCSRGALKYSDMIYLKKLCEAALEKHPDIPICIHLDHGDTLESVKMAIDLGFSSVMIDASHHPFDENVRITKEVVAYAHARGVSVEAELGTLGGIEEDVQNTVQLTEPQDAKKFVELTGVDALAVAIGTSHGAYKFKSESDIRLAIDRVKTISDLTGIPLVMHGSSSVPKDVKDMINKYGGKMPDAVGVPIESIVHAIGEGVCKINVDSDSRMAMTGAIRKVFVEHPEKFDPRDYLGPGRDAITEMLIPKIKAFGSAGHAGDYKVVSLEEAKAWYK
#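 40 nM FBPA preincubated 10 min at RT with compound (up to 57.5 uM final), then substrate plus GAPDH/TPI/NAD/arsenate coupling and diaphorase/resazurin added. Fluorescence read after 20 min at RT, 525/598 nm.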
# Shiga inhibitor: inhibitors of Shiga toxin in Vero cells; AID 2315; Vero cells, Shiga toxin protein synthesis inhibition reporter; actives 9.2% (n = 290,000); inhibition, % at 38.7 µM; in the data active = inhibition mostly above about 28%, no sharp cut-off; inactive = mostly below about 43%; note: 0% is about no effect
# NS1 function inh: inhibitors of influenza NS1 protein function. actives 0.4% (n = 270,000). AID 2326. Potency, µM (series often up to 46.1 µM), inactives show at the highest dose activity, positive = more growth; calls by dose curve; note: potency is the fitted concentration of half-maximal effect; actives are rising curves; nearly all actives have a fitted effect of over 50% in size
#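 Recovery from NS1-induced slow growth read by OD600 in budding yeast switched to galactose assay medium (pH 6.0, -URA) at 1:100 dilution. Compound 23 nl per well; the matching strain lacking NS1 serves as control.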
# Pf growth 48h: inhibits P. falciparum growth in the first generation, 48 h; P. falciparum luciferase growth in erythrocytes, 48 h; actives 5.9% (n = 310,000); Potency, µM (top dose mostly 28.7 µM), without a hit: at the top dose activity change, negative = inhibition, actives largely listed as inhibitors; note: potency is the fitted concentration of half-maximal effect; % is set by controls: 0 for no effect and ±100 for the full control effect
#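 Read-out is firefly luciferase luminescence from an integrated reporter in P. falciparum, so falling signal marks reduced parasite growth. Infected erythrocytes were at 2% hematocrit and 0.1% parasitemia (final) in Albumax-supplemented RPMI 1640.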
# Pf growth 96h: P. falciparum growth inhibition at 96 hour, primary screen for plastid delayed-death inhibitors. P. falciparum luciferase reporter growth, 96 h. Potency, µM (highest dose often 28.7 µM), inactives show top-dose activity change, negative = inhibition, actives largely listed as inhibitors. actives 6.9% (n = 320,000). AID 504834; note: potency is the fitted concentration of half-maximal effect; % is set by controls: 0 for no effect and ±100 for the full control effect
#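 Parasite growth measured via integrated firefly luciferase reporter in P. falciparum. Infected erythrocytes at 2% hematocrit, 0.05% parasitemia final were treated 96 hours at 37 C under 5% CO2, and luminescence was read.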
# Starred values were filed as active, the others as inactive; ? = inconclusive; . = not tested or not shown; [ ] = another dose, or the depositor's remark. Unless noted, calls come from the whole dose curve; as a rule, active = well fitted curve in the direction sought with a large enough effect; inconclusive = small, poorly fitted or top-dose-only effect, or another doubt; inactive = no such curve, though single readings can be large; an effect the other way counts as inactive or inconclusive.
SMILES,Cycloheximide cs,Giardia FBPA inh,Shiga inhibitor,NS1 function inh,Pf growth 48h,Pf growth 96h
CCCCCCNc1nc(OC)nc(N2CC3CC(C2)c2cccc(=O)n2C3)n1 (stereo unspecified),14,7%,43,.,8.3µM*,5%
COC(=O)C1=C(c2ccc(F)cc2OCc2ccccc2)C[C@@H]2CC[C@H]1N2C(=O)NCCN1CCOCC1,.,.,.,.,12µM*,?
O=C(COc1ccccc1Cl)NCCCN1CCOCC1,0,4%,-7,-9%,7%,-23%
O=C(NCCCn1ccnc1)c1cc(-c2cccnc2)nc2ccc(Br)cc12,-4,6%,-17,1%,12µM*,1.5µM*
Cc1ccc(C(=O)Nc2cccnc2)cc1S(=O)(=O)N1CCCC1,20*,.,31,5%,?,?
C=CC1CN2CCC1CC2[C@@H](OC(=O)c1ccc(OC)cc1)c1ccnc2ccccc12 (stereo partly specified),-7,9%,-24,-6%,2.9µM*,12%
CC(=O)c1ccc(NC(=O)c2ccc(N3CCCC3=O)cc2)cc1,.,.,.,.,-3%,2%
O=C(O)CC1SC(N/N=C/c2ccc(Br)cc2)NC1=O (stereo unspecified),44*,12%,79*,.,299%,18%
O=C(CSc1nc2ncc(Cl)cc2[nH]1)c1c[nH]c2ccccc12,8,-2%,6,2%,10µM*,1.9µM*
O=c1c2ccccc2nc(COc2ccccc2)n1/N=C/c1ccc(O)cc1O,16*,9%,94*,-36%,-26%,-2%
CC(=O)Nc1sc2c(c1CN1CCN(C)CC1)CCCC2,-1,4%,5,0%,2%,23%
COC(=O)[C@@H]1C[C@H]2CC[C@H](O)C[C@H]2N1Cc1ccc(N2CCOCC2)cc1,.,-11%,.,.,.,.
O=S(=O)(N1CCOCC1)N1CCOCC1,-3,-1%,-5,2%,4%,-6%
COc1ccccc1OC(C)C(=O)Nc1ccc2c(c1)OCCO2 (stereo unspecified),19*,4%,25,-9%,23%,4%
O=C(c1cnccn1)N1CCC2(CC1)CN(Cc1nccs1)C2,.,1%,.,.,.,.
COc1cc2c(cc1O)CCN(C(=O)CSc1nncn1C)[C@@H]2C,.,.,.,.,44%,24%
O=C1CN(Cc2cc(=O)oc3cc4c(cc23)CCC4)CCN1,1,7%,-5,.,12%,0%
Cc1cccc(C)c1N(CC(=O)N1CCCC1)S(C)(=O)=O,1,11%,-7,5%,-14%,?
CC(C)(C)CC(C)(C)c1ccc(O)c(C[N+](C)(C)[O-])c1,.,.,.,-3%,.,.
CN1CCN(c2ncncc2-c2cccnc2)CC1,.,-1%,.,.,.,.
O=C(COC(=O)CCSc1ccccc1Cl)NCc1ccco1,6,3%,-2,-46%,3%[5.75 µM],90%
CCn1c(SCC(=O)c2ccccc2)nc2ccccc2c1=O,19,10%,20,-34%,-6%,0%
O=C(N/N=C/c1c[nH]c2ccccc12)c1ccn[nH]1,28*,0%,46,.,64%,117%
CC(=O)Nc1cccc(OCc2ccc(F)cc2)c1,3,-4%,19,.,5%[5.75 µM],21%
CCCOc1ccccc1N/C(=N/c1nc(C)cc(C)n1)NC(=O)COc1ccc(OC)cc1,-4,-2%,-12,7%,.,4.7µM*
SMILES,Cycloheximide cs,Giardia FBPA inh,Shiga inhibitor,NS1 function inh,Pf growth 48h,Pf growth 96h
O=S(=O)(c1ccc(Br)s1)N1CCN(CCOc2ccccc2)CC1,.,.,.,.,-22%,?
Cc1cc(C)c2c(CN3CCN(C)CC3)cc(=O)oc2c1,-1,4%,-16,-2%,20%,.
Cc1ccc(-c2nc(=S)c3c(n2Cc2ccco2)CC(C)(C)OC3)cc1,7,0%,18,12%,?,8.3µM*
COc1ccc(NC(=O)CN2C(=O)NC(C)(C3CC3)C2=O)cc1S(=O)(=O)N1CCOCC1 (stereo unspecified),.,.,.,.,-19%,-20%
COc1ccc(CNCCC(c2ccc(F)cc2)c2ccc(OC(C)C)cc2)cc1OC (stereo unspecified),-9,2%,-10,-40%,13µM*,12µM*
CS(=O)(=O)N(CC(=O)N1CCN(Cc2ccccc2)CC1)c1ccccc1Br,1,2%,-5,-8%,-5%,?
COc1cccc(C(C(=O)NC2CCCC2)N(C(=O)c2ccco2)c2ccccc2F)c1OC (stereo unspecified),-2,4%,5,7%,8.3µM*,31%
Fc1ccc2[nH]c3c(N4CCN(c5ccccc5)CC4)ncnc3c2c1,2,-1%,9,3%,13µM*,12µM*
O=C(NN=C1CCN(Cc2ccccc2)CC1)c1cc2ccccc2cc1O,1,?,15,?,?,?
COc1ccc(S(=O)(=O)NCC(c2ccc3c(c2)OCO3)N2CCN(c3ccccc3)CC2)cc1 (stereo unspecified),.,.,.,.,?,0%
COc1ccc(-n2cc(-c3ccccc3)nc2SC)cc1,47*,-3%,65*,-9%,56%,4%
CN(C)CC1CSCCC1(O)c1ccccc1Cl (stereo unspecified),-3,-15%,3,3%,?,-62%
Cc1ccc(S(=O)(=O)N2CCN(C(=O)c3cc(-c4cccs4)nn3-c3ccccc3)CC2)cc1,.,.,.,.,-2%,7%
COc1ccc(NC(=O)C2(S(=O)(=O)c3ccc(C)cc3)CC2)cc1,-2,-10%,-8,21%,25%,12%
COc1ccccc1-c1nnc2sc(C3CCCCC3)nn12,-3,5%,49,-14%,10µM*,20%
O=C(OC1CCOC1=O)c1ccccc1C(=O)c1ccc(Cl)c([N+](=O)[O-])c1 (stereo unspecified),.,.,.,.,?,-41%
O=C(CSc1nc2ccccc2c(=O)n1NC(=O)c1ccccc1)c1ccc(Cl)cc1,34*,3%,98*,?,185%,36%
Cc1ccc2nc(-c3ccncc3)cc(C(=O)NCCc3ccc(F)cc3)c2c1,5,3%,-11,-1%,-10%,?
CN(c1ccc(C(=O)NC2CCCC2)cc1)S(=O)(=O)c1ccc(Cl)cc1,-2,.,9,11%,-19%,33%
CCN(CC)CC1CCCCN1CC(=O)N1c2ccccc2C(=O)Nc2cccnc21 (stereo unspecified),-4,-2%,-5,.,-9%,-21%
CCc1ccccc1NC(=O)CN(C)C(=O)c1cc(C2CC2)nc2c1cnn2C(C)C,.,.,.,.,12µM*,?
COc1ccc(-c2csc(NC(=O)c3cc(C)oc3C)n2)cc1OC,15,6%,17,22%,?,?
